# Screens from PubChem.
# IL1B secr inh: inhibitors of inflammasome signaling (IL-1 beta secretion); hit rate 4.7% among 360,000; activity change, % at 57.5 µM; THP-1 LPS/ATP IL-1B secretion, AlphaLISA, 16 h; hits give low values; in the data active means activity change below about -50%; inconclusive means mostly about -30% to -49%
#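 Secreted IL-1B measured by AlphaLISA bead assay after 16 h compound exposure of THP-1 cells; compounds (final up to 57.5 uM) added 1 h before LPS (250 ng/mL) and ATP (1.25 mM) stimulation; lower signal means less secretion.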
# TDP1 cell CPT: DT40-hTDP1 cell growth loss with CPT; chicken DT40 Tdp1-/-;hTDP1 cells + 20 nM CPT, ATP luminescence, 48 h; Potency, µM (doses to about 46.2 µM), without a hit: top-dose activity change, negative = growth inhibition, most hits filed as inhibitors; hit rate 12% among 420,000; AID 686979; further: potency means the concentration at half of the fitted maximal effect; nearly all actives have a fitted effect of over 55% in size
#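 Cell growth measured by CellTiter-Glo luminescence after a minimum 48 h, 37 C compound exposure with 20 nM CPT in Tdp1-knockout DT40 cells stably expressing hTDP1, seeded 400/well; qHTS titration format.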
# DT40 TDP1 no CPT: qHTS for Inhibitors of human tyrosyl-DNA phosphodiesterase 1 (TDP1): qHTS in cells in absence of CPT. Potency, µM (highest dose often 46.2 µM), for the others: at the top dose activity change, negative = growth inhibition, most hits filed as inhibitors. hit rate 15% among 420,000. DT40 Tdp1-/- hTDP1 cells, no CPT, ATP luminescence, 48 h. AID 686978, 2013; further: potency means the concentration at half of the fitted maximal effect; nearly all actives have a fitted effect of over 55% in size
#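 Chicken DT40 Tdp1-/- cells complemented with human TDP1, screened without camptothecin (DMSO vehicle only), 400 cells/well. Compounds pin-transferred, cells incubated at 37 °C for at least 48 hr. Growth read as ATP-dependent luminescence (CellTiter-Glo, 30 min at RT).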
# HT1080-NT tox: kills 2HG-producing HT-1080-NT fibrosarcoma cells; HT-1080-NT fibrosarcoma viability, CellTiter-Glo ATP luminescence, 48 h; Potency, µM (top dose mostly 46.1 µM), without a hit: top-dose activity, negative = less viability, actives largely listed as cytotoxic; hit rate 1.6% among 360,000;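 further: NT is the 2HG producing partner of a matched IDH1 knockdown line; potency means the concentration at half of the fitted maximal effect; 0% = DMSO-treated cells and -100% = media-only wells without cells; nearly all actives have a fitted effect of over 55% in size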
#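 Viability of the 2HG-overproducing fibrosarcoma line after 48 hours of compound exposure at 37 degrees C was determined by luminescence with CellTiter-Glo, and concentration-effect curves were then fitted and categorized.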
# HT1080 IDH1KD tx: toxicity to HT-1080 IDH1 knockdown cells (counter line); HT-1080 IDH1 knockdown viability, ATP luminescence, 48 h; Potency, µM (titrated, usually from 46.1 µM), for the others: at the top dose activity, negative = toxicity, usual class: cytotoxic; hit rate 2% among 360,000;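 further: potency means the concentration at half of the fitted maximal effect; 0% = DMSO wells and -100% = cell-free medium wells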
#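 Luminescent ATP read-out (CellTiter-Glo, 10 min at room temperature) after 48 h compound exposure at 37 °C gave viability of IDH1-knockdown HT-1080 cells. Activity was normalised to DMSO and cell-free wells, then fitted as concentration-response curves.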
# Starred values were filed as active, the others as inactive; i = inactive; u = inconclusive; x = not tested or not shown; ! = not confirmed by another sample; [ ] = dose if it differs, or a comment. An excerpt weighted towards active compounds, which were near 19% of everything screened. Unless noted, the call rests on the fitted dose curve; in most records, active means well fitted curve in the direction sought with a large enough effect; inconclusive means small, poorly fitted or top-dose-only effect, or another doubt; inactive means no such curve, though single readings can be large; an effect the other way counts as inactive or inconclusive. Unless noted, on the % scale 0 is the no-effect control and ±100 the full control effect.
SMILES,IL1B secr inh,TDP1 cell CPT,DT40 TDP1 no CPT,HT1080-NT tox,HT1080 IDH1KD tx
CCOC(=O)C1=C(C)Nc2ccccc2N=C1N,4,-2%,11%,u,u
CCOc1ccc(-n2c(=S)sc3c(=O)n(-c4ccc(F)cc4)c(SCC(=O)O)nc32)cc1,-13,-16%,-1%,8%,0%
COC(=O)[C@]12CCCCC=C1N(Cc1ccc(Cl)cc1Cl)C(=O)[C@H](CC(=O)N1CCCC1)C2,0,u,u,u,u
Cc1ccc(S(=O)(=O)NCC(=O)N2CCOCCOCCOCC2)cc1,11,-10%,0%,1%,0%
COC(=O)N1c2ccccc2C23[C@@H]4CN5CCC[C@]6(CCC12C(O)(C6)C4=O)[C@H]53,x,-15%[9.04 µM],-15%[9.04 µM],x,x
CCC(NC(=O)/C(=C\c1ccc2c(c1)OCO2)NC(C)=O)C(=O)O (centres undefined),17,6%,3%,14%,12%
COc1ccc(C(C[N+](=O)[O-])c2c(-c3ccccc3)cc3ccccn23)cc1OC (centres undefined),-16,7.3µM*,15µM*,-1%,-3%
Cc1ccc(NC(=O)CSc2nc3ccccc3c3nc(CCc4c(C)n[nH]c4C)nn23)cc1F,-6,7.3µM*,6.5µM*,-28%,7.9µM*
COc1ccc(CCn2c(N)c(S(=O)(=O)c3cccs3)c3nc4ccccc4nc32)cc1OC,-55*,u,u,-8%,8%[9.24 µM]
O=C(/C=C/c1cccc2ccccc12)c1ccncc1,-82*,21µM*,15µM*,u,u
CS(=O)(=O)N(CC(=O)N1CCN(c2ccccc2F)CC1)c1cccc(C(F)(F)F)c1,u,u,u,-5%,-2%
COC(=O)c1c(NC(=O)COc2cccc(C(F)(F)F)c2)sc2c1CCCC2,x,-18%,u,x,x
CC(=O)Nc1ccc(S(=O)(=O)N(C)CC(=O)NNc2c(F)c(F)cc(F)c2F)cc1,10,-10%,-5%,1%,5%
COC(=O)c1ccc2nc(-c3ccc(F)cc3)c(CC3CCCCC3)n2c1,45,26µM*,21µM*,-12%,-1%
CC(C)CN1CCC2(CC1)CCN(C(=O)c1ccco1)CC2,x,4%,-16%,x,x
COc1ccc(CNC(=O)CSc2ncc3c(n2)-c2ccc(Cl)cc2N(Cc2ccc(F)cc2)S3(=O)=O)cc1OC,x,12µM*,12µM*,x,x
CC1=C(c2ccc(C(C)C)cc2)S(=O)(=O)N=C1N1CCN(C(=O)c2ccco2)CC1,11,-23%,-16%,0%,11%
COc1ccc(C(=O)N2CCC[C@@]3(CCN(Cc4ccncc4)C3)C2)cc1,x,1%,-3%,x,x
O=[N+]([O-])c1ccc(S(=O)(=O)Nc2ccc(S(=O)(=O)N3CCCC3)cc2)cc1,22,-22%,-9%,-4%,-8%
O=S(=O)(Nc1cccnc1Cl)c1ccc(F)cc1,3,-13%,-9%,6%,2%
O=C(/C=C/c1ccccc1)NCCCNC(=O)/C=C/c1ccccc1,62,-6%,-20%,-18%,-12%
Cc1ccc(C(OCC(O)CNCc2ccc(F)cc2)c2ccccc2)cc1 (centres undefined),-98*,15µM*,16µM*,-23%,-15%
CCC(C(=O)Nc1cccc(C#N)c1)n1c(=O)c(-c2ccccc2NC(C)=O)nc2ccccc21 (centres undefined),x,23µM*,13µM*,x,x
CCc1ccc(S(=O)(=O)N/N=C\c2cn(CC(N)=O)c3ccccc23)cc1,i,-14%,-16%,-7%,-23%
CC(C)CC(=O)NC(C)C(c1cccs1)N1CCOCC1 (centres undefined),4,3%,5%,9%,12%
SMILES,IL1B secr inh,TDP1 cell CPT,DT40 TDP1 no CPT,HT1080-NT tox,HT1080 IDH1KD tx
Cc1noc(C)c1S(=O)(=O)Nc1ccc2c(c1)C(=O)N([C@H](C)CO)C[C@H](C)[C@@H](CN(C)C(=O)Nc1ccc3c(c1)OCO3)O2,-5,0%,-8%,15%,7%
Cc1cccc(OCCNC(=O)c2ccc(Cl)c(S(=O)(=O)NCc3cccnc3)c2)c1,104,3.7µM*,2.6µM*,u,u
Cc1ccc(OCCSc2nc(-c3ccccc3C)nc3cc(=O)[nH]n23)cc1Cl,x,16µM*,16µM*,x,x
COc1cc(C(=O)Nc2c(C)cc(C)cc2C)c(Br)c(OC)c1OC,0,-21%,u,25%,7%
Cc1ccccc1NC(=O)C1CCCN(c2nnc(N3CCCC3=O)s2)C1 (centres undefined),6,-7%,-7%,20%,6%
O=C(N/N=C/c1cccs1)c1ccc2nc[nH]c2c1,-5,17%,-5%,4%,11%
O=C(OCc1cn([C@H]2C[C@H](c3ccc(Cl)cc3)N(Cc3cccs3)C[C@@H]2O)nn1)c1ccccc1,-18,u,u,0%,-15%
CCC(=O)Oc1ccc(C2Nc3ccccc3-c3nnc(SC)nc3O2)cc1 (centres undefined),x,-7%,-23%,x,x
Cc1cccc2sc(N(Cc3cccnc3)C(=O)Cc3ccccc3)nc12,x,-23%,-26%,x,x
COc1ccc(C#Cc2c(-c3ccc(OC)cc3)oc3ccc(-c4ccc(OC)cc4)cc23)cc1,7,-23%,-4%,6%,2%
O=S(=O)(O)c1cc(O)c2c(N=Nc3ccc(Nc4ccccc4)c4c(S(=O)(=O)O)cccc34)cc(S(=O)(=O)O)cc2c1,x,19µM*,13µM*,x,x
Oc1cccc(-c2nc3c4c(ncn3n2)-c2ccccc2CC42CCCC2)c1,u,18µM*,18µM*,u,11µM*
Cc1cccc(C(=O)O)c1NC(=O)Cc1cccc2ccccc12,66,u,u,6%,-13%
Cc1nn(C)c(Cl)c1CN1CCCC(C(=O)Nc2cccc(-n3cccn3)c2)C1 (centres undefined),-9,12µM*,u,-1%,0%
O=C(C1CCCCC1)N1CCC2CC1c1cc(N3CCCCC3)ccc12 (centres undefined),51,18µM*,21µM*,1%,3%
Cc1cc(C)n2nc(N)c(N=Nc3ccccc3)c2n1,-12,u,x,-1%,-13%
COc1ccc(-c2nc(CS(=O)CC(=O)NC3CCCCC3C)c(C)o2)cc1 (centres undefined),11,-15%,4%,-9%,0%
CCC(C)N(CC(=O)Nc1cccc(C)c1C)C(=O)CCl (centres undefined),-110*,u,2.3µM*,1.6µM*,1µM*
COC(=O)C1=C(C)NC(C)=C([N+](=O)[O-])C1c1ccccc1C(F)(F)F (centres undefined),-12,17µM*,12µM*!,-16%,-20%
CCCCC[C@H](C)N1C[C@H](COCc2ccccc2)Oc2cc(N3CC[C@@H](O)C3)ccc2S1(=O)=O,-12,u,u,u,u
CCCn1c(=O)c2sccc2n2c(CCCC(=O)N3CCN(c4ccccc4)CC3)nnc12,x,u,16µM*,x,x
O=C(O)c1ccc(C(=O)Nc2cccc3ccccc23)c(C(=O)O)c1,8,-2%,-3%,1%,0%
Cc1cccc(C(=O)NNc2ncnc3c2cnn3-c2ccc(C)cc2C)c1,x,23µM*,u,x,x
O=C(C1=C(O)C(=O)N(CCN2CCOCC2)C1c1cccc([N+](=O)[O-])c1)c1cccs1 (centres undefined),30,30%,2%,9%,3%
